# Measured values published in PubChem BioAssay (EPA / NIEHS).
# Several values for one entry are separate records, joined by “and”; a condition that tells them apart may be missing. Equal values may be shown once. Inconclusive results are not listed. The source holds several records for some structures; these can differ, active in one and inactive in another. Activity calls are given as the source filed them. Rule for the calls, unless noted: active = hit-call score of the fitted dose curve at least 0.9, where 1 is the maximum; inconclusive = response in the unintended direction; inactive = score below 0.9.
# Experiments:
# [1] = Tanguay_ZF_120hpf_PIG_legacy: (Legacy) Oregon State University Tanguay Lab 120 Hour Post-fertilization zebrafish Assay for Pigmentation Malformation (AID 2283650)
# How it was run: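 Endpoint is incidence of abnormal pigmentation at 120 hpf in dechorionated 5D zebrafish exposed singly from 6 hpf at 28C, DMSO vehicle at 0.64%. Embryos dying by 24 or 120 hpf are excluded from scoring.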
# [2] = Tanguay_ZF_120hpf_CIRC_legacy: (Legacy) Oregon State University Tanguay Lab 120 Hour Post-fertilization zebrafish Assay for Circulatory Malformation (AID 2283651)
# How it was run: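 Embryos are dechorionated at 4 hpf, plated one per well at 6 hpf, then held under static exposure at 28C until 120 hpf. Malformations are recorded as binary calls; mortality excludes other endpoints.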
# [3] = Tanguay_ZF_120hpf_SWIM_legacy: (Legacy) Oregon State University Tanguay Lab 120 Hour Post-fertilization zebrafish Assay for Swim Bladder Malformation (AID 2283654);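 note: swim bladder malformation in each larva scored yes or no under brightfield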
# How it was run: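 Static waterborne exposure of single dechorionated Tropical 5D zebrafish embryos, 6–120 hpf, 28C, 0.64% DMSO final. Read-out: swim bladder malformation, present/absent, relative to DMSO negative control; trimethyltin chloride 5uM served as positive control.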
# [4] = Tanguay_ZF_120hpf_TRUN_legacy: (Legacy) Oregon State University Tanguay Lab 120 Hour Post-fertilization zebrafish Assay for Truncated Body (AID 2283655)
# How it was run: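 Single dechorionated zebrafish embryos received test chemical from 6 hpf in 0.64% DMSO, kept at 28C. At 120 hpf, brightfield inspection noted any truncated body.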
# [5] = Tanguay_ZF_120hpf_NC_legacy: (Legacy) Oregon State University Tanguay Lab 120 Hour Post-fertilization zebrafish Assay for Notochord and Tail Malformation (AID 2283656)
# How it was run: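 Binary scoring of notochord distortion by brightfield microscopy; embryos dying were not scored. Wild-type Tropical 5D embryos, chorion removed, exposed singly and statically from 6 to 120 hpf, 28C, sealed, 0.64% DMSO.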
# [6] = read-out: solute carrier (SLC10A1), SLC10A1 (gene 6554); test: LTEA_HepaRG_SLC10A1: Life Technologies and Expression Analysis (LTEA) Assay for solute carrier (SLC10A1) using HepaRG (AID 2283657; active = hit-call score of the fitted dose curve at least 0.9, where 1 is the maximum; inactive = score below 0.9); conditions: mRNA level, 48 h; actives raise or lower the signal
# How it was run: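 Cryopreserved HepaRG cells are thawed, plated and cultured 48 h; medium is then switched to serum-free induction medium and chemicals added (8 points, max 100 uM, 0.5% DMSO). After 48 h, RNA is isolated and SLC10A1 quantified by qRT-PCR.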
# [7] = read-out: matrix metalloproteinase-1 (MMP1), MMP1 (gene 4312); test: LTEA_HepaRG_MMP1: Life Technologies and Expression Analysis (LTEA) Assay for matrix metalloproteinase-1 (MMP1) using HepaRG (AID 2283658; active = hit-call score of the fitted dose curve at least 0.9, where 1 is the maximum; inactive = score below 0.9); conditions: mRNA level, 48 h; actives raise or lower the signal
# How it was run: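 In this screen, human liver HepaRG cultures receive each chemical in duplicate for 48 h (top 100 uM, 0.5% DMSO). MMP1 expression is then quantified by TaqMan qRT-PCR with ACTB/GAPDH/POLR2A normalization.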
# [8] = read-out: ABC Transporter (ABCB1), ABCB1 (gene 5243); test: CLD_ABCB1_6hr: CellzDirect (CLD) Gene Expression Assay for ABC Transporter (ABCB1) at 6 hours (AID 2283659);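 note: hits raise ABCB1 transcript above the DMSO vehicle baseline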
# How it was run: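 ABCB1 transcript measured by quantitative nuclease protection assay, chemiluminescent read-out, 6 h after dosing human hepatocyte cultures (0.2% DMSO vehicle, daily redosing). Activity fitted as increase over DMSO baseline; cytotoxicity flagged by phase-contrast morphology.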
# [9] = read-out: xenobiotic metabolism (CYP1A1), CYP1A1 (gene 1543); test: CLD_CYP1A1_6hr: CellzDirect (CLD) Gene Expression Assay for xenobiotic metabolism (CYP1A1) at 6 hours (AID 2283661);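 for AC50: potency for transcript induction above DMSO vehicle baseline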
# How it was run: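 Read-out 6 h post-dose: qNPA chemiluminescent quantitation of transcript induction against 0.2% DMSO. Cells were cultured primary human hepatocytes from two separate donor preparations; phase-contrast morphology annotated apparent cytotoxicity.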
# [10] = tested on: Thyroperoxidase (TPO), gene 54314; test: CCTE_Simmons_AUR_rTPO: CCTE's Amplex UltraRed Assay for Thyroperoxidase (TPO) Inhibition, Simmons Lab (AID 2283662);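 for AC50: potency for loss of signal meaning inhibition of peroxidase activity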
# How it was run: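 Rat thyroid microsomes (5 ug protein) were incubated with test compound (8 concentrations, 5 nM–87.5 uM final, 0.5% DMSO), 25 uM Amplex UltraRed and 300 uM H2O2 in 200 mM phosphate buffer for 30 min at 37C in the dark; fluorescence read at 544/590 nm.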
# [11] = CCTE_Simmons_CellTiterGLO_HEK293T: Viability Assessment in CCTE's Assays for Thyroperoxidase (TPO) Inhibition, Simmons Lab (AID 2283665);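 for AC50: cells exposed to compound for 24 h before readout; actives reduce ATP signal below DMSO vehicle meaning cytotoxicity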
# How it was run: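 Cells were seeded overnight, then exposed to an eight-point series up to 87.5 uM final for 24 hours. CellTiter-Glo reagent was added and luminescence read after 20 min, giving ATP-based viability versus DMSO.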
# [12] = read-out: sulfotransferase (SULT2A), SULT2A1 (gene 6822); test: CLD_SULT2A_6hr: CellzDirect (CLD) Gene Expression Assay for sulfotransferase (SULT2A) at 6 hours (AID 2283669);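 note: hits raise transcript level above the DMSO vehicle baseline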
# How it was run: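 Measured 6 h after dosing, SULT2A1 mRNA in human hepatocyte lysates was quantified by S1 nuclease protection with chemiluminescent detection. Increases fitted against 0.2% DMSO vehicle baseline; phase-contrast cytotoxicity recorded yes/no.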
# [13] = read-out: Cytochrome P450 (CYP24A1_1), CYP24A1 (gene 1591); test: LTEA_HepaRG_CYP24A1_1: Life Technologies and Expression Analysis (LTEA) Assay for Cytochrome P450 (CYP24A1_1) using HepaRG (AID 2283671; active = hit-call score of the fitted dose curve at least 0.9, where 1 is the maximum; inactive = score below 0.9); conditions: mRNA level, 48 h; actives raise or lower the signal
# How it was run: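 Cultures of human HepaRG were treated in duplicate for 48 h (0.5% DMSO vehicle, highest dose 100 uM). CYP24A1 mRNA by qRT-PCR, normalized to ACTB, GAPDH, POLR2A.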
# [14] = read-out: ABC Transporter (ABCB11), ABCB11 (gene 8647); test: CLD_ABCB11_6hr: CellzDirect (CLD) Gene Expression Assay for ABC Transporter (ABCB11) at 6 hours (AID 2283675);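 note: hits raise ABCB11 mRNA level so AC50 marks induction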
# How it was run: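 Read-out was ABCB11 mRNA gain of signal by quantitative nuclease protection assay, relative to 0.2% DMSO vehicle, 6 h post-dose. Cells were primary human hepatocytes from two donors, treated across multiple concentrations; phase-contrast cytotoxicity noted yes/no.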
# [15] = read-out: alkyl and aryl transferase (GSTA2), GSTA2 (gene 2939); test: CLD_GSTA2_6hr: CellzDirect (CLD) Gene Expression Assay for alkyl and aryl transferase (GSTA2) at 6 hours (AID 2283666)
# How it was run: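 GSTA2 transcript induction at 6 h, quantified by nuclease protection (qNPA) with chemiluminescent detection, in human liver primary hepatocytes exposed to several compound concentrations with 0.2% DMSO as baseline; phase-contrast morphology annotated apparent cytotoxicity.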
# [16] = read-out: organic anion transporter (SLCO1B1), SLCO1B1 (gene 10599); test: CLD_SLCO1B1_6hr: CellzDirect (CLD) Gene Expression Assay for organic anion transporter (SLCO1B1) at 6 hours (AID 2283668);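 note: active means mRNA induction above DMSO baseline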
# How it was run: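 SLCO1B1 mRNA induction measured 6 h after dosing by quantitative nuclease protection with chemiluminescent read-out, in human primary hepatocyte cultures given chemicals at several concentrations (vehicle 0.2% DMSO). Increase over DMSO baseline fitted; morphology-based cytotoxicity annotated yes/no.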
# [17] = read-out: kallikrein-3 (KLK3), KLK3 (gene 354); test: LTEA_HepaRG_KLK3: Life Technologies and Expression Analysis (LTEA) Assay for kallikrein-3 (KLK3) using HepaRG (AID 2283652; active = hit-call score of the fitted dose curve at least 0.9, where 1 is the maximum; inactive = score below 0.9); conditions: mRNA level, 48 h; actives raise or lower the signal
# How it was run: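 KLK3 transcript levels were measured by TaqMan qRT-PCR with normalisation to three housekeeping genes. HepaRG cultures received chemicals for 48 h at up to 100 uM (half-log, 8 points, 0.5% DMSO vehicle), fitted in both directions against DMSO.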
compound,measurement,setting,value
CCCN(CCOc1c(Cl)cc(Cl)cc1Cl)C(=O)n1ccnc1,outcome,[1],inactive
same,outcome,[2],inactive
same,outcome,[3],inactive
same,outcome,[4],inactive
same,outcome,[5],inactive
same,AC50,[6],35.9 µM (active)
same,AC50,[7],69.2 µM (active)
same,outcome,[8],inactive
same,AC50,[9],0.0868 µM (active)
same,outcome,[10],inactive
same,AC50,[11],89.5 µM (active)
same,outcome,[12],inactive
same,outcome,[13],inactive
same,outcome,[14],inactive
O=C(O)CCCOc1ccc(Cl)cc1Cl,outcome,[1],inactive
same,outcome,[2],inactive
same,outcome,[3],inactive
same,outcome,[4],inactive
same,outcome,[5],inactive
same,outcome,[8],inactive
same,outcome,[9],inactive
same,outcome,[15],inactive
same,outcome,[16],inactive
same,outcome,[12],inactive
Cc1[nH]c(=O)n(C(C)(C)C)c(=O)c1Cl,outcome,[1],inactive
same,outcome,[2],inactive
same,outcome,[3],inactive
same,outcome,[4],inactive
same,outcome,[5],inactive
same,AC50,[6],50 µM (active)
same,outcome,[7],inactive
same,outcome,[8],inactive
same,AC50,[9],20 µM (active)
same,outcome,[12],inactive
same,outcome,[13],inactive
N#Cc1c(Cl)c(Cl)c(Cl)c(C#N)c1Cl,outcome,[1],inactive
same,outcome,[2],inactive
same,outcome,[3],inactive
same,AC50,[4],47.8 µM (active)
same,outcome,[5],inactive
same,AC50,[6],27.8 µM (active)
same,AC50,[7],13.3 µM (active)
same,AC50,[9],36.8 µM (active)
same,outcome,[15],inactive
same,AC50,[12],33.5 µM (active)
same,outcome,[13],inactive
same,AC50,[14],20 µM (active)
Oc1cc(Cl)ccc1Oc1ccc(Cl)cc1Cl,outcome,[1],inactive
same,outcome,[2],inactive
same,outcome,[3],inactive
same,outcome,[4],inactive
same,outcome,[5],inactive
same,outcome,[8],inactive
same,outcome,[9],inactive
same,AC50,[10],36.3 µM (active) and 21.6 µM (active) and 43.6 µM (active)
same,outcome,[10],inactive
same,AC50,[11],13.1 µM (active) [middle of 4 runs]
same,outcome,[15],inactive
same,outcome,[16],inactive
same,outcome,[14],inactive
COP(=S)(OC)Oc1ccc(SC)c(C)c1,outcome,[1],inactive
same,outcome,[2],inactive
same,outcome,[3],inactive
same,outcome,[4],inactive
same,outcome,[5],inactive
same,AC50,[9],5.13 µM (active)
same,AC50,[10],34.3 µM (active)
same,outcome,[11],inactive
same,outcome,[12],inactive
Oc1ccc(Cl)cc1Cc1ccccc1,outcome,[1],inactive
same,outcome,[2],inactive
same,outcome,[3],inactive
same,outcome,[4],inactive
same,outcome,[5],inactive
same,outcome,[8],inactive
same,outcome,[9],inactive
same,AC50,[10],12.7 µM (active)
same,outcome,[15],inactive
CN1CSC(=S)N(C)C1,outcome,[1],inactive
same,outcome,[2],inactive
same,outcome,[17],inactive
same,outcome,[3],inactive
same,outcome,[4],inactive
same,AC50,[5],6.95 µM (active)
same,outcome,[6],inactive
same,outcome,[7],inactive
same,outcome,[8],inactive
same,outcome,[9],inactive
same,AC50,[10],6.52 µM (active)
same,outcome,[11],inactive
same,outcome,[15],inactive
same,outcome,[16],inactive
same,outcome,[12],inactive
same,outcome,[13],inactive
same,outcome,[14],inactive
O=[N+]([O-])c1c(Cl)c(Cl)c(Cl)c(Cl)c1Cl,outcome,[1],inactive
same,outcome,[2],inactive
same,outcome,[3],inactive
same,outcome,[4],inactive
same,outcome,[5],inactive
same,outcome,[8],inactive
same,outcome,[9],inactive
same,outcome,[15],inactive
same,outcome,[16],inactive
same,outcome,[14],inactive
CCCN(CCC)c1c([N+](=O)[O-])cc(C(F)(F)F)cc1[N+](=O)[O-],outcome,[1],inactive
same,outcome,[2],inactive
same,outcome,[3],inactive
same,outcome,[4],inactive
same,outcome,[5],inactive
same,outcome,[6],inactive
same,outcome,[7],inactive
same,outcome,[8],inactive
same,AC50,[9],3.69 µM (active)
same,outcome,[15],inactive
same,outcome,[12],inactive
same,outcome,[13],inactive
same,outcome,[14],inactive
CCOC1Oc2ccc(OS(C)(=O)=O)cc2C1(C)C (stereo not given),outcome,[1],inactive
same,outcome,[2],inactive
same,outcome,[17],inactive
same,outcome,[3],inactive
same,outcome,[4],inactive
same,AC50,[6],84.8 µM (active)
same,outcome,[7],inactive
same,outcome,[8],inactive
same,AC50,[9],3.97 µM (active)
same,outcome,[15],inactive
same,outcome,[12],inactive
same,outcome,[13],inactive
